# Measured values published in PubChem BioAssay (NCI).
# Compounds without any hit were thinned out: in the full panel of roughly 79,000, 15% have a hit. A number with no mark means an inactive call. Active and inactive are the calls of the source. Cut-off read from the data, not from the text of the source: active = growth inhibition above about 70%; inactive = the rest.
# Experiments:
# [1] = NCI Yeast Anticancer Drug Screen. Data for the rad52 strain (AID 147);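 note: 0% = growth of vehicle-treated control cultures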; conditions: S. cerevisiae rad52 mutant growth inhibition, active compounds read high
# How it was run: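 Growth of repair-deficient yeast cells was compared between compound-treated and vehicle-treated cultures to give percent inhibition.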
# [2] = NCI Yeast Anticancer Drug Screen. Data for the wt1 strain (AID 149);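 note: 0% = growth of vehicle-treated wt1 cultures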; conditions: S. cerevisiae wt1 strain (SPY 50644) growth inhibition, active compounds read high
# How it was run: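 Each compound is tested on wt1 yeast and the loss of growth versus vehicle gives the inhibition value.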
# [3] = NCI Yeast Anticancer Drug Screen. Data for the rad50EPP+ strain (AID 151);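 note: 0% = growth of vehicle-treated control cultures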; conditions: S. cerevisiae rad50 mutant strain, active compounds read high
# How it was run: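 Measured: growth inhibition of rad50EPP+ yeast. Reference: vehicle-treated controls. Screen uses strains with defined genetic alterations in DNA damage repair or cell cycle control.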
# [4] = NCI Yeast Anticancer Drug Screen. Data for the mgt1 strain (AID 153); conditions: S. cerevisiae mgt1 mutant growth inhibition, active compounds read high
# How it was run: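 Compounds were applied to mgt1 mutant yeast, and growth was then compared against vehicle-treated control cultures to give percent inhibition.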
# [5] = NCI Yeast Anticancer Drug Screen. Data for the rad50 strain (AID 155);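 note: 0% = growth of vehicle-only cultures of the same strain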; conditions: S. cerevisiae rad50 strain growth inhibition, active compounds read high
# How it was run: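 Vehicle-treated cultures provide the reference for the growth inhibition reported for compound-exposed, repair-deficient yeast.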
# [6] = NCI Yeast Anticancer Drug Screen. Data for the mec2-1 strain (AID 157); conditions: S. cerevisiae mec2-1 strain, active compounds read high
# How it was run: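 Compounds were applied to mec2-1 yeast cells. Their growth was then compared with that of vehicle-treated cultures to give growth inhibition.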
# [7] = NCI Yeast Anticancer Drug Screen. Data for the rad14 strain (AID 159);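 note: 0% = growth of vehicle-treated control cultures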; conditions: S. cerevisiae rad14 strain growth inhibition, active compounds read high
# How it was run: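 Inhibition of growth is reported for a repair-deficient yeast mutant following compound treatment, calculated relative to cultures that received vehicle.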
# [8] = NCI Yeast Anticancer Drug Screen. Data for the sgs1 mgt1 strain (AID 161);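 note: 0% = growth of cultures given vehicle only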; conditions: S. cerevisiae sgs1 mgt1 strain, active compounds read high
# How it was run: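 Growth of a repair-deficient yeast mutant was monitored after compound treatment and expressed as inhibition relative to vehicle-treated cultures.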
# [9] = NCI Yeast Anticancer Drug Screen. Data for the CLN2oe strain (AID 163);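 note: 0% = growth of vehicle-only control cultures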; conditions: S. cerevisiae CLN2oe strain, active compounds read high
# How it was run: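 Cells of an engineered yeast line with disturbed cell-cycle regulation are treated with compound. Inhibition of growth is then calculated relative to the vehicle-treated reference.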
# [10] = NCI Yeast Anticancer Drug Screen. Data for the cln2 rad14 strain (AID 165);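 note: 0% = growth equal to vehicle treated cultures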; conditions: S. cerevisiae cln2 rad14 strain, active compounds read high
# How it was run: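 Strain: cln2 rad14 yeast, altered in cell cycle control and DNA damage repair. Read-out: growth inhibition vs vehicle.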
# [11] = NCI Yeast Anticancer Drug Screen. Data for the bub3 strain (AID 167); conditions: S. cerevisiae bub3 mutant strain, active compounds read high
# How it was run: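 Mutant yeast screening strain plus compound; vehicle-treated cultures serve as the 0% inhibition reference.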
# [12] = at 5.0 µM (retest, dose inferred, filed as 0.5)
# [13] = at 50.0 µM (retest, dose inferred, filed as 5.0)
smiles,measurement,setting,value
O=c1[nH]c2c([N+](=O)[O-])cccc2c2ccccc12,growth inhibition,[1]; at 1.2 µM,-1%
same,growth inhibition,[1]; at 3.7 µM,0%
same,growth inhibition,[1]; at 11.0 µM,6%
same,growth inhibition,[1]; at 33.0 µM,40%
same,growth inhibition,[1]; at 100.0 µM,89% (active)
same,growth inhibition,[2]; at 1.2 µM,-3%
same,growth inhibition,[2]; at 3.7 µM,-2%
same,growth inhibition,[2]; at 11.0 µM,-2%
same,growth inhibition,[2]; at 33.0 µM,5%
same,growth inhibition,[2]; at 100.0 µM,73% (active)
same,growth inhibition,[3]; at 1.2 µM,5%
same,growth inhibition,[3]; at 3.7 µM,12%
same,growth inhibition,[3]; at 11.0 µM,26%
same,growth inhibition,[3]; at 33.0 µM,52%
same,growth inhibition,[3]; at 100.0 µM,76% (active)
same,growth inhibition,[4]; at 1.2 µM,-4%
same,growth inhibition,[4]; at 3.7 µM,-3%
same,growth inhibition,[4]; at 11.0 µM,-3%
same,growth inhibition,[4]; at 33.0 µM,19%
same,growth inhibition,[4]; at 100.0 µM,90% (active)
same,growth inhibition,[5]; at 1.2 µM,2%
same,growth inhibition,[5]; at 3.7 µM,-42%
same,growth inhibition,[5]; [12],7%
same,growth inhibition,[5]; at 11.0 µM,33%
same,growth inhibition,[5]; at 33.0 µM,53%
same,growth inhibition,[5]; [13],80% (active)
same,growth inhibition,[5]; at 50.0 µM,96.2% (active)
same,growth inhibition,[5]; at 100.0 µM,95% (active)
same,growth inhibition,[6]; at 1.2 µM,0%
same,growth inhibition,[6]; at 3.7 µM,0%
same,growth inhibition,[6]; [12],4%
same,growth inhibition,[6]; at 11.0 µM,3%
same,growth inhibition,[6]; at 33.0 µM,17%
same,growth inhibition,[6]; [13],52%
same,growth inhibition,[6]; at 50.0 µM,96% (active)
same,growth inhibition,[6]; at 100.0 µM,89% (active)
same,growth inhibition,[7]; at 1.2 µM,2%
same,growth inhibition,[7]; at 3.7 µM,5%
same,growth inhibition,[7]; at 11.0 µM,12%
same,growth inhibition,[7]; at 33.0 µM,24%
same,growth inhibition,[7]; at 100.0 µM,86% (active)
same,growth inhibition,[8]; [12],2%
same,growth inhibition,[8]; [13],51%
same,growth inhibition,[8]; at 50.0 µM,96.8% (active)
same,growth inhibition,[9]; at 1.2 µM,-13%
same,growth inhibition,[9]; at 3.7 µM,-15%
same,growth inhibition,[9]; at 11.0 µM,-16%
same,growth inhibition,[9]; at 33.0 µM,-29%
same,growth inhibition,[9]; at 100.0 µM,12%
same,growth inhibition,[10]; [12],-13%
same,growth inhibition,[10]; [13],11%
same,growth inhibition,[10]; at 50.0 µM,93% (active)
same,growth inhibition,[11]; at 1.2 µM,-4%
same,growth inhibition,[11]; at 3.7 µM,-6%
same,growth inhibition,[11]; [12],3%
same,growth inhibition,[11]; at 11.0 µM,0%
same,growth inhibition,[11]; at 33.0 µM,28%
same,growth inhibition,[11]; [13],72% (active)
same,growth inhibition,[11]; at 50.0 µM,95% (active)
same,growth inhibition,[11]; at 100.0 µM,90% (active)
